Measured values taken from ChEMBL document CHEMBL1201862, “PubChem BioAssay data set” (2004).
About 2,100 (0.53%) of roughly 400,000 compounds were called active. Roughly 14% stayed inconclusive and do not appear here. How the calls were made is not given here. The list comes from a sample in which actives are over-represented; it also holds similar structures and randomly drawn compounds.

Biological target: Ataxin-2 (Homo sapiens) (UniProt Q99700)
Assay: qHTS for Inhibitors of ATXN expression.
Type: functional

Ataxin-2 (Homo sapiens), sequence (Q99700 whole entry): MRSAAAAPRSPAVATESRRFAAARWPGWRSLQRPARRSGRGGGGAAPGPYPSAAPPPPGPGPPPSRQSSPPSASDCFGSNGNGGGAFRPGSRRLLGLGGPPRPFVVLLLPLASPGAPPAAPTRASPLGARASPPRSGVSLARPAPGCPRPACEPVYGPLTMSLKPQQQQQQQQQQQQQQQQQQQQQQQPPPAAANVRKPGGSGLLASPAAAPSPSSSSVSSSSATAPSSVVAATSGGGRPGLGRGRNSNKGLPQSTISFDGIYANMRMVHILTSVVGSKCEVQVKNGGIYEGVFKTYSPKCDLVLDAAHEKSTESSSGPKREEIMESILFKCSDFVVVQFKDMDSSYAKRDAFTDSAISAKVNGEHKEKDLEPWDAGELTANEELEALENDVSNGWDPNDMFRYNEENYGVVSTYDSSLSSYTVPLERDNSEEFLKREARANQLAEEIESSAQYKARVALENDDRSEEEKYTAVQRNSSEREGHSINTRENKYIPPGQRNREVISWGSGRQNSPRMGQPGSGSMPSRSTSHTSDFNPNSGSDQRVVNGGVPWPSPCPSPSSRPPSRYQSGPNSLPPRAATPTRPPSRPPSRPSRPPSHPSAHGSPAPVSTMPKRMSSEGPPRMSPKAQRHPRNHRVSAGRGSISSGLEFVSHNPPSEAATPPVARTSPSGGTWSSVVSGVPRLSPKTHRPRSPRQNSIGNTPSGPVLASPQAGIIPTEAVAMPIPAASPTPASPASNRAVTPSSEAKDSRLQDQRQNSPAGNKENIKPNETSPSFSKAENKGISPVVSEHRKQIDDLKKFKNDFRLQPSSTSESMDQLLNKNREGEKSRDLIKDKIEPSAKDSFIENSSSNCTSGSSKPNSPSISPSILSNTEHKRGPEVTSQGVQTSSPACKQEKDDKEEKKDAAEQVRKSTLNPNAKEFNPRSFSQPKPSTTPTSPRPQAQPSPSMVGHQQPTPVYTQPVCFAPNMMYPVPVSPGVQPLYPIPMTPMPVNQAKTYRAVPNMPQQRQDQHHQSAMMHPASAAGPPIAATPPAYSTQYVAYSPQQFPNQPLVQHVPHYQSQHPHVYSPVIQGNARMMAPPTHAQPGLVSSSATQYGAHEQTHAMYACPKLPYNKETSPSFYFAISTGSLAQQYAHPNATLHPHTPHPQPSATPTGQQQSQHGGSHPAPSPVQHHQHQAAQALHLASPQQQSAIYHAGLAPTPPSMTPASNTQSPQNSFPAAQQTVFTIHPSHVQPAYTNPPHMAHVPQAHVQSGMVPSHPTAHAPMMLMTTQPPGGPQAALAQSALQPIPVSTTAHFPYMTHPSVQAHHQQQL

Compound | Potency
Cc1ccc(O)c(-c2cc(-c3ccccc3[N+](=O)[O-])[nH]n2)c1 | 8.91 µM (active)
NC(=O)CC(NC(=O)Cc1cccc2ccccc12)c1ccc(NCCOc2ccccc2)c([N+](=O)[O-])c1 (stereo not drawn) | 17.8 µM (active)
O=C(O)c1ccc(Cn2cc(/C=C\[N+](=O)[O-])c3ccccc32)o1 | inactive
COc1ccc(OC)c(/N=C/c2c(O)oc3ccccc3c2=O)c1 | inactive
Cn1c(=O)[nH]c(=O)c2c1nc(Br)n2Cc1ccc(Cl)cc1 | inactive
Oc1ncnc(O)c1C(c1ccc(F)cc1)c1c(O)ncnc1O | inactive
Cc1ccc(C(=O)N/N=C/c2ccc(-c3ccc(Br)cc3[N+](=O)[O-])o2)o1 | inactive
c1ccc(-c2nc(N3CCCC3)nc3ccccc23)cc1 | inactive
CCC(=O)c1ccc(/C=C/c2nc3ccccc3n2C)o1 | inactive
Cc1ccc2[nH]c(/C(C#N)=C\c3ccc([N+](=O)[O-])o3)nc2c1 | 8.91 µM (active)
CCC1CCCCN1CCCNC(=O)c1[nH]c2ccccc2c1Sc1ccc(Cl)cc1 (stereo not drawn) | 39.8 µM (active)
CCOc1nc(Nc2ccc([N+](=O)[O-])cc2)nc(NC(C)(C)C)n1 | inactive
O=C(COC(=O)/C=C/c1ccccc1)NCCC1=CCCCC1 | inactive
COc1cc(/C=C(\CC(=O)O)c2nc3ccccc3s2)cc(OC)c1O | inactive
NNC(=O)C1CC1(c1ccccc1)c1ccccc1 (stereo not drawn) | inactive
CN(C)CCCn1c(N)c(C#N)c2nc3ccccc3nc21 | inactive
CCOc1cc(C2c3c(-c4ccc(Br)cc4)n[nH]c3C(=O)N2c2ccc(Cl)cc2)ccc1O (stereo not drawn) | 28.2 µM (active)
O=C(NCCCCCCCN1CCCCCCC1)C(C1CCCCC1)C1CCCCC1 | 21.2 µM (active)
O=C(CCl)Nc1ccc(Oc2cnc3ccccc3n2)cc1 | 20 µM (active)
Cc1ccc(C(=O)NNC(=O)c2cc3ccccc3cc2O)cc1 | inactive
Cc1cscc(C)c1=S | inactive

Compound | Potency
Cc1ccc(C)c(Oc2coc3cc(O)ccc3c2=O)c1 | inactive
N#Cc1ccc(/C=C/C(=O)c2cccnc2)cc1 | 25.1 µM (active)
CC(=O)Nc1cccc(NC(=O)CSc2ncc(C(=O)Nc3ccccc3)c(=O)n2C)c1 | 39.8 µM (active)
CC(=O)Oc1ccc2c(c1)O/C(=C\c1ccncc1)C2=O | inactive
CN(C)C(=O)CCc1ccc2c3c([nH]c2c1)[C@]1(CCC2CCCC2)[C@@H](C(=O)N2CCOCC2)C[C@H](CC(=O)NCCC2=CCCCC2)C(=O)N1CC3 | 35.5 µM (active)
C=CCn1c(N)c(C(=O)OCCC)c2nc3ccccc3nc21 | inactive
CN(C)C(CN=C(S)Nc1cccc(Cl)c1)c1cccnc1 (stereo not drawn) | inactive
CCc1cc2cc(C)ccc2nc1SCC(=O)NC1CCCC1 | inactive
CC1(C)Cc2c(cnn2-c2ccccc2)C(NC(=O)CCN2CCCC2=O)C1 (stereo not drawn) | inactive
CC(C)C(=O)NC(Nc1cc(C(F)(F)F)ccc1Cl)C(Cl)(Cl)Cl (stereo not drawn) | inactive
CCOC(=O)c1c(N)n(C2CC(C)(C)NC(C)(C)C2)c2nc3ccccc3nc12 | inactive
CCOC(=O)c1cc([N+](=O)[O-])cc([N+](=O)[O-])c1Sc1[nH]cnc2ncnc1-2 | 29.9 µM (active)
Cc1c2ccccc2nc2c(F)c(N(C)C)c(F)c(F)c12 | inactive
Cc1nc(N2N=C3/C(=C/c4ccc(F)cc4)CCCC3C2c2ccc(F)cc2)sc1C(=O)N(C)C (stereo not drawn) | inactive
C=CCN(CC=C)C(=S)NC(=O)c1ccc(-c2ccccc2)cc1 | 25.1 µM (active)
Oc1ccccc1N=Nc1nc(-c2ccccc2)c(-c2ccccc2)[nH]1 | 20 µM (active)
c1ccc(C2CC(c3cccs3)=NN2c2ccccc2)cc1 (stereo not drawn) | inactive
Cc1ccc2nc(Cl)c(C#N)cc2c1 | inactive
CN(CCC#N)C(=O)COC(=O)c1c2c(nc3ccccc13)/C(=C\c1ccco1)CC2 | inactive
CC1CCCC(C)N1C(=O)COC(=O)C12CC3CC(CC(Cl)(C3)C1)C2 (stereo not drawn) | inactive
COC(=O)c1ccc(NCc2c(O)ccc(O)c2Br)cc1Cl | 28.2 µM (active)

Compound | Potency
O=C1OCCN1C(=O)[C@H]1[C@H](c2ccc(F)cc2)C(c2ccccc2)=NN1c1ccccc1 | inactive
O=C(O)c1cc(Sc2ccc(Br)cc2)nc2ccccc12 | inactive
O=C(NC1CCCC1)c1cccc2c1C(=O)c1ccc(/C=C/c3ccccc3)cc1S2(=O)=O | inactive
O=C(Nc1ccc(Cl)cc1)c1cnn2c1NC(c1ccccc1)=CC2c1ccccc1 (stereo not drawn) | inactive
Cc1cc(N2CCN(C)CC2)nc2ccc(NC(=O)Nc3cccc(Cl)c3)cc12 | 31.6 µM (active)
O=C(NCCN1C(=O)S/C(=C\c2ccc(Cl)c([N+](=O)[O-])c2)C1=O)C1=COCCO1 | 25.1 µM (active)
Cc1ccccc1CN1CCN(C(=O)c2ccc(S(=O)(=O)NCc3ccco3)cc2)CC1 | inactive
CCC1(CC)Nc2ccccc2C(=O)N1c1ccc(OC)cc1 | inactive
COc1cccc(C(=O)NNS(=O)(=O)c2ccccc2)c1 | inactive
COCCCn1c(=N)c(C(=O)NC2CCCC2)cc2c(=O)n3ccccc3nc21 | inactive
Cc1ccc2sc(N(CCCN(C)C)C(=O)c3ccc(S(=O)(=O)N(C)C4CCCCC4)cc3)nc2c1C | 25.1 µM (active)
Cc1cc(C)cc(NC(=O)C2CCCN(C(=O)c3cnn(-c4ccccc4)c3-n3cccc3)C2)c1 (stereo not drawn) | 20 µM (active)
Cc1ccccc1OCC(=O)Nc1cccc(Cl)c1C | inactive
Cc1ccn2c(Nc3ccccc3C)c(-c3ccc(N4CCOCC4)cc3)nc2c1 | 35.5 µM (active)
CC1(Cc2cccc(C(F)(F)F)c2)C(=O)Nc2ccc(-c3ccc(F)c(Cl)c3)cc21 (stereo not drawn) | 39.8 µM (active)
CCc1ccccc1NC(=O)c1sc2nc(C)cc(C)c2c1N | inactive
COc1cc(-c2nc3ccccn3c2/N=C/c2cccc(OC)c2O)ccc1O | inactive
CCN1CCN(c2cc(C)c3cc(NC(=O)c4cc(Br)ccc4Cl)ccc3n2)CC1 | 31.6 µM (active)
O=c1c2ccccc2nc2ccccn12 | inactive
CCCCCc1c(-c2cccc(Br)c2)ncn1CCc1ccccc1OC | 39.8 µM (active)
CSc1c(C#N)c(O)nc2c1CCc1ccccc1-2 | inactive
